# TSHR antag: antagonists of human thyroid stimulating hormone receptor | P16473 | TSHR-expressing cells, TSH-stimulated cAMP HTRF, 2 h; stronger effect = lower value | activity change, negative = inhibition, % at 11.5 µM | hit rate 0.2% among 330,000 | AID 504810;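 active = activity change below a set negative limit, meaning inhibition stronger than a set level, cut at about -70% in these data; inconclusive = activity change between two set negative limits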; note: % is set by controls: 0 for no effect and ±100 for the full control effect
# Target sequence (P16473 whole entry, looked up): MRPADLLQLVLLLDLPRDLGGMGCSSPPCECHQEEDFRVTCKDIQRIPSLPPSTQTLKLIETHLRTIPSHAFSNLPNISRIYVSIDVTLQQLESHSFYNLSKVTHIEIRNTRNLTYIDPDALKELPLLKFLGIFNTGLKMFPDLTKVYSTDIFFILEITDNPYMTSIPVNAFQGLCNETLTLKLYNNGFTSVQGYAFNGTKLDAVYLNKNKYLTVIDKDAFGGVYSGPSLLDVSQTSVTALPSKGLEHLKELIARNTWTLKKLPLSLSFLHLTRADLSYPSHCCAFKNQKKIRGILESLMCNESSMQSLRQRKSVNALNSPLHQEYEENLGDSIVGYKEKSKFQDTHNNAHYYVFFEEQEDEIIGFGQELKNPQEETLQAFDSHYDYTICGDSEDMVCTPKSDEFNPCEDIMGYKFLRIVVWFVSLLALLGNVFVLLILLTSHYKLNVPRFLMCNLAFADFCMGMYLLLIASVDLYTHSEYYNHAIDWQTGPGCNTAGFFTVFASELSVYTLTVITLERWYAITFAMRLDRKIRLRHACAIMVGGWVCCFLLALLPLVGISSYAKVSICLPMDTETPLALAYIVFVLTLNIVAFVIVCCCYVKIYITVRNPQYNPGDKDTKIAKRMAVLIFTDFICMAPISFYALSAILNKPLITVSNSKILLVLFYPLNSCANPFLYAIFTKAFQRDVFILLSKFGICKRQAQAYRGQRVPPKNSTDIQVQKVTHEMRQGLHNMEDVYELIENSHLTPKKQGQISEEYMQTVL
#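 TSHR-expressing cells were treated with compounds, then stimulated with TSH at EC80 (4nM final) for 2 hours at 37 deg C. Cellular cAMP was measured by HTRF competition between lysate cAMP and cAMP-d2 for a cryptate-labelled anti-cAMP antibody.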
# uPA surface inh: inhibitors of cell surface uPA generation; cell surface uPA generation assay, qHTS; hit rate 0.31% among 330,000; Potency, µM (series often up to 38.3 µM), for the others: top-dose activity change, negative = inhibition, actives largely listed as inhibitors; AID 540303; active = well fitted inhibition curve with a large enough effect; inconclusive = small, poorly fitted or top-dose-only effect; inactive = no such curve, though single readings can be large or run the other way; tested in mouse RAW 264.7 cells; note: potency is the fitted concentration of half-maximal effect; % is set by controls: 0 for no effect and ±100 for the full control effect; nearly all actives have a fitted effect of over 55% in size
# gsp antagonist: antagonizes gsp, the McCune-Albright syndrome mutation | gsp-mutant cells, cAMP HTRF, 30 min | Potency, µM (doses to about 76.9 µM), for inactives: top-dose activity change, negative = inhibition, actives largely listed as inhibitors | hit rate 0.4% among 340,000; calls by dose curve; cell line not stated here;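 note: intracellular cAMP measured with PDE inhibitor Ro 20-1724 present during compound exposure; potency is the fitted concentration of half-maximal effect; % is set by controls: 0 for no effect and ±100 for the full control effect; nearly all actives have a fitted effect of over 65% in size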
#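 Cells, 2000/well, grown 16–24 h in DMEM 10% FBS with 0.5 mg/ml G418, then compounds plus […] (300 uM addition stock), 30 min at 37C. cAMP read by HTRF (cAMP-d2 and anti-cAMP antibody-K in lysis buffer) after 30 min RT.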
# gsp agonist: activates gsp, the McCune-Albright syndrome mutation; gsp mutant cells, cAMP HTRF, 30 min; Potency, µM (titrated, usually from 76.9 µM), inactives show at the highest dose activation (cAMP increase), actives largely listed as activators; hit rate 0.13% among 340,000; AID 624287; active = well fitted activation curve with a large enough effect; inconclusive = small, poorly fitted or top-dose-only effect, or another doubt; inactive = no such curve, though single readings can be large or run the other way; cell line not stated here;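 note: phosphodiesterase inhibitor Ro 20-1724 added with compounds to block cAMP breakdown; potency is the fitted concentration of half-maximal effect; nearly all actives have a fitted effect of over 60% in size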
#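 Cells in DMEM/10% FBS with G418 were pretreated with compounds in DMSO plus […] (300 uM stock) for 30 min at 37C. cAMP was measured by HTRF (cAMP-d2 plus anti-cAMP antibody-K) after 30 min at room temperature.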
# Mm-Cpn inhibitor: inhibitors of Methanococcus maripaludis chaperonin TRiC (MmCpn); purified Mm-Cpn ATPase, ADP Transcreener TR-FRET; Potency, µM (top dose mostly 76.9 µM), without a hit: at the top dose activity, negative = inhibition, usual class: inhibitors; hit rate 0.031% among 330,000; active = well fitted inhibition curve with a large enough effect; inconclusive = small, poorly fitted or top-dose-only effect; note: potency is the fitted concentration of half-maximal effect; % is set by controls: 0 for no effect and ±100 for the full control effect; nearly all actives have a fitted effect of over 80% in size
#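 TR-FRET (320 nm excitation; 590 and 665 nm emission) reports ADP made from 10 uM ATP by 25 nM enzyme; compounds were preincubated 10 min, reaction run 30 min, both at 37°C.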
# CCT chaperon mod: changes cytosolic chaperonin activity. purified chaperonin ATPase assay, HTRF ADP detection, 30 min. activity change, % (no concentration beside the values), hits read low. hit rate 0.3% among 360,000. AID 651819; in the data active = activity change below about -30%; note: % is set by controls: 0 for no effect and ±100 for the full control effect
#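 TRiC (40 or 20 nM final, by batch activity) in 30 mM Tris pH 7.4, 100 mM KCl, 5 mM MgCl2, 1 mM DTT was treated with compound at 76 uM single dose, then 10 uM ATP, 30 min at 37 °C. ADP was read by HTRF Transcreener.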
# Starred values were filed as active, the others as inactive; ? = inconclusive; · = no result given; ! = not confirmed by another sample; [ ] = dose if it differs, or a comment. Only some compounds are listed: those with a hit (about 1.2% of all), similar ones and a draw of the others.
SMILES,TSHR antag,uPA surface inh,gsp antagonist,gsp agonist,Mm-Cpn inhibitor,CCT chaperon mod
O=c1c2ccccc2oc2ccc(NCCCn3ccnc3)cc12,1.0,4.47µM*,-10.7%,·,0.0%,0.1
Cc1cc(C)c(C#N)c(SCC(=O)Nc2ccc(S(=O)(=O)Nc3ncccn3)cc2)n1,15.6,0.7%,-10.6%,-7.2%[15.4 µM],-1.8%,1.8
Cc1cc2ccccc2n1CCNC(=O)COc1ccccc1,-5.6,11.2%,-4.6%,?,-22.2%,-32.2*
COc1cc(/C=N/Nc2nncn2N)ccc1OCc1c(C)no[n+]1[O-],3.5,11.2µM*,-1.2%,6.4%,-1.7%,-0.8
Cc1cc(O)ccc1C1(c2ccc(O)cc2C)OC(=O)c2ccccc21,-2.2,1.0%,15.8%,-0.8%,1.8%,-0.3
COc1ccc(CNC(=O)C(=O)NCC2CCCN2S(=O)(=O)c2ccccc2)cc1 (centres undefined),-9.2,-2.1%,-11.5%,-7.5%[15.4 µM],-2.7%,-2.0
COC(=O)c1ccccc1NC(=O)CN(C1CCCCC1)S(C)(=O)=O,-0.6,-2.1%,-13.5%,-1.6%,-0.9%,-3.7
O=C(CCS(=O)(=O)c1ccc2c(c1)NC(=O)CO2)NCc1ccccc1,4.3,-0.9%,13.4%,-16.2%,-0.1%,-64.0*
O=C(NCCc1c[nH]c2ccccc12)C(=O)c1c[nH]c2ccccc12,2.2,-14.9%,-4.4%,5.1%,2.3%,-86.6*
N#CC1=C(N)NC(SCC(=O)Nc2ccccc2)=C(C#N)C12CCCCC2,-16.0,-3.3%,?,-11.4%,1.1%,3.2
NCCCn1c(C(=O)c2ccc(Cl)cc2)c2ccc([N+](=O)[O-])cc2[n+]1[O-],-5.4,?,2.7%,·,1.0%,2.9
O=C(NN1CC(C(=O)OCc2ccc(Br)cc2)CC1=O)c1ccccc1 (centres undefined),0.1,-5.8%,13.0%,27.6%,-0.4%,-1.1
COCCn1c(C)cc(/C=C2/SC(=O)N(C(C)C(=O)OC)C2=O)c1C (centres undefined),-0.9,11.2µM*,-0.5%,-25.5%,-3.8%,-1.6
C[C@]1(O)CC(=O)C=C[C@H]1Nc1ccccc1,·,8.91µM*,9.5%,·,·,0.3
CCn1c(C)cc(/C=C2/SC(=O)N(C(C)C(=O)OC)C2=O)c1C (centres undefined),-9.4,-8.5%,-10.2%,?,-0.9%,0.6
CC(=O)C(Cc1ccccc1)NC(=O)CN1c2cccc3cccc(c23)S1(=O)=O (centres undefined),-1.8,-4.3%,8.0%,-8.3%,-6.2%,-0.5
CC(C)c1ccc(NC2CCCN(C(=O)c3cc(C(C)C)nc(N)n3)C2)cc1 (centres undefined),4.7,-1.7%,5.9%,13.0%,-1.1%,-1.5
Cc1ccccc1N1CCN(C(=O)c2ccccc2NC(=O)c2ccccc2C(=O)O)CC1,-4.5,-1.6%,-3.0%,-16.0%[15.4 µM],1.6%,-66.2*
Cc1ccc(C(=O)NNC(=O)c2cccc(S(=O)(=O)N3CCN(c4ccccc4)CC3)c2)cc1,-7.4,0.6%,5.1%,-4.4%,-1.0%,-48.0*
Cc1ccccc1N1CCN(C2CCCN(C(=O)c3cnsn3)C2)CC1 (centres undefined),-105.4*,-1.4%,1.6%,-20.8%,1.1%,-3.3
CCOC(=O)N1CCN(CCC(=O)Nc2cccc(Br)c2)CC1,6.3,5.9%,-9.9%,-23.5%,-2.5%,-95.6*!
CCCCN(C)CCCNC(=O)c1cn(CC)c2ccc(S(=O)(=O)N3CCc4ccccc4C3)cc2c1=O,-3.1,-21.7%,·,30.2%[15.4 µM],-4.8%,-59.3*
COc1ccc(Br)cc1CN(C)C(=O)CNC(=O)c1ccc2ccccc2c1,1.0,-4.5%,31.6µM*,8.9%[15.4 µM],1.7%,-1.9
CCCN(CCC)CCCNC(=O)Cn1cnc2sc(C)c(S(=O)(=O)N3CCCCC3)c2c1=O,0.0,-0.1%,16.8%,12.6%,-1.7%,1.1
CCc1ccccc1NC(=O)CN1CCN(CC(=O)Nc2ccc(-c3ccccc3)cc2)CC1,9.1,-0.7%,-16.9%,14.0%,0.2%,0.7
SMILES,TSHR antag,uPA surface inh,gsp antagonist,gsp agonist,Mm-Cpn inhibitor,CCT chaperon mod
Cc1ccc(Cn2ccsc2=NC(=O)COC(=O)c2ccc(NC(=O)CC#N)cc2)cc1,1.1,15.5%,-16.3%,10.6%,-16.3%,-1.7
Cc1ccc(C)c(N2CCN(C(=O)Nc3ccc4c(c3)N(C)C(=O)CS4)CC2)c1,-29.8,?,39.8µM*,16.4%,-2.8%,-1.7
CC(=O)Nc1cc(-c2cccc(F)c2)cn2c(-c3ccc(S(C)(=O)=O)cc3)cnc12,·,·,·,·,·,-0.8
CCNC1=C(Cl)C(=O)c2ccccc2C1=O,-3.8,-12.4%,-2.5%,0.0%,-4.1%[15.4 µM],1.6
O=C(CSc1ccc(Cl)cc1)N1CCC(c2nc3ccccc3s2)CC1,-38.6,5.6%,31.6µM*,-17.6%,0.9%,-4.5
CCCN(CC(=O)Nc1cccc(Br)c1)CC(=O)Nc1ccc(F)c(F)c1F,-41.2,1.1%,50.1µM*,?,4.6%,-0.8
CCc1ccc(OCC(=O)N2CCN(c3ccccc3F)CC2)cc1,-3.6,-13.2%,-7.3%,6.6%,-1.6%,-0.5
O=C(c1ccc2nc(-c3ccco3)c(-c3ccco3)nc2c1)N1CCN(c2ccccc2)CC1,-16.9,·,-20.9%,-0.2%,-0.3%,-2.7
CCCCCCNC(=O)c1cn(CC)c2cc(N3CCN(C)CC3)c(F)cc2c1=O,10.3,?,6.9%,20.5%,-0.8%,-2.9
O=C(Nc1cccc(S(=O)(=O)C(F)F)c1)c1ccc(Cl)c(S(=O)(=O)N2CCOCC2)c1,-27.7,-4.1%,28.2µM*,10.8%,1.6%,1.3
O=C(Cn1c(=O)oc2ccccc21)Nc1ccccc1N1CCOCC1,10.4,-3.4%,8.9%,-25.0%,1.2%,-1.0
CCN1CCN(C(=O)CCCCCn2c(=O)[nH]c3cc(C(=O)OC)ccc3c2=O)CC1,-6.4,2.1%,-4.0%,?,-9.1%,-3.2
C[C@H]1CN([C@@H](C)CO)C(=O)c2cc(Br)cnc2O[C@H]1CN(C)C(=O)c1cnccn1,·,·,·,11.2µM*,·,-1.1
O=C(Nc1cccc(S(=O)(=O)N2CCCC2)c1)c1cccc(S(=O)(=O)N2CCOCC2)c1,-16.0,-8.3%,-30.2%,7.7%,-2.3%,0.5

# Screening data deposited in PubChem by National Center for Advancing Translational Sciences (NCATS).
